From PubChem BioAssay (Tox21)
Records with an inconclusive call do not appear. The source made the active and inactive calls. Unless noted, calls come from the whole dose curve; as a rule, active = well fitted curve in the direction sought with a large enough effect in the repeat runs; inconclusive = weak or mixed curves; inactive = no such curve, though single readings can be large; an effect the other way counts as inactive or inconclusive.

Assays:
[1] = qHTS assay to identify small molecule agonists of the hypoxia (HIF-1) signaling pathway - cell viability counter screen (AID 1224844; calls by dose curve; note: nearly all actives have a fitted effect of over 50% in size)
Summary of the method: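 CellTiter-Glo luminescence read-out, 30 min RT, taken in the same wells as the beta-lactamase HRE reporter assay; HRE-bla ME-180 cells, 0.5% dialyzed FBS, 17 hr compound treatment at 37C, 5% CO2.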

[2] = qHTS assay to identify small molecule agonists of H2AX (AID 1224845; active = well fitted activation curve with a large enough effect in the signal ratio in the repeat runs, not every such curve was filed as active; the % refers to the signal ratio)
Summary of the method: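 Phospho-H2AX Ser139 measured by HTRF (ex 320 nm; em 665 and 620 nm) after 24 hr antibody incubation. Compounds, 15 concentrations, 0.76% DMSO, were applied to CHO-K1 cells for 3hr at 37C before lysis.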

[3] = qHTS assay to identify small molecule agonists of the hypoxia (HIF-1) signaling pathway (AID 1224846; active = well fitted activation curve with a large enough effect in the signal ratio in the repeat runs, not every such curve was filed as active; the % refers to the signal ratio)
Summary of the method: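 Beta-lactamase FRET read-out (CCF4-AM substrate) from ME-180 cells carrying an HRE-driven bla reporter, after 17 hrs compound exposure at 37C/5% CO2. Cells were seeded at 2,000 per well in 0.5% dialyzed FBS medium and preincubated 5 hrs.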

[4] = qHTS assay to identify small molecule agonists of H2AX - cell viability counter screen (AID 1224847; calls by dose curve;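 note: wild-type CHO-K1 cells; top concentration of the series differs between compounds; nearly all actives have a fitted effect of over 30% in size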)
Summary of the method: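 CHO-K1 cells plated overnight at 37C, then exposed 3 h at 37C to compounds at 15 concentrations (0.76% DMSO final). Viability by CellTiter-Glo luminescence after 30 min at room temperature.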

[5] = qHTS RealTime-Glo MT Cell Viability Assay in HepG2 cells - 24 hour (AID 1224867); note: nearly all actives have a fitted effect of over 50% in size
Summary of the method: (§1)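 Viability was tracked continuously by NanoLuc luminescence from prosubstrate reduced by living HepG2 cells, at successive time points over 40 h of compound exposure. Cells with reagent were preincubated 5 h at 37 °C before compound addition.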

[6] = qHTS RealTime-Glo MT Cell Viability Assay in HEK293 cells - 32 hour (AID 1224868); note: top concentration of the series differs between compounds; nearly all actives have a fitted effect of over 50% in size
Summary of the method: (§2)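 Viability tracked continuously by luminescence as live cells reduce a prosubstrate for NanoLuc; HEK293 cells preincubated 5 h, compound-treated at 37 C, and read at 0, 8, 16, 24, 32 and 40 h.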

[7] = A CellTox Green Cytotoxicity Assay to monitor cytotoxicity in HEK293 cells - 0 hour (AID 1224869); note: nearly all actives have a fitted effect of over 50% in size
Summary of the method: (§3)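 Read-out: fluorescence of a cell-impermeant cyanine dye staining DNA of dead cells, proportional to cytotoxicity. HEK293, 600 cells/well with reagent, compound (23 nL DMSO) added after 5 h; reads at 0, 8, 16, 24, 32, 40 h.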

[8] = qHTS RealTime-Glo MT Cell Viability Assay in HepG2 cells - 40 hour (AID 1224870); note: nearly all actives have a fitted effect of over 50% in size
Summary of the method: (§4)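 Real-time viability: cells seeded at 600 per well together with NanoLuc and cell-permeant prosubstrate, compounds added after 5 h incubation. Luminescence tracked at 0, 8, 16, 24, 32 and 40 h of exposure.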

[9] = A CellTox Green Cytotoxicity Assay to monitor cytotoxicity in HEK293 cells - 40 hour (AID 1224871); note: nearly all actives have a fitted effect of over 45% in size
Summary of the method: as §3

[10] = qHTS RealTime-Glo MT Cell Viability Assay in HEK293 cells - 16 hour (AID 1224872)
Summary of the method: as §2

[11] = qHTS RealTime-Glo MT Cell Viability Assay in HepG2 cells - 8 hour (AID 1224873); note: nearly all actives have a fitted effect of over 55% in size
Summary of the method: as §4

[12] = qHTS RealTime-Glo MT Cell Viability Assay in HEK293 cells - 40 hour (AID 1224874); conditions: RealTime-Glo luminescence; max response: hits give low values; note: nearly all actives have a fitted effect of over 50% in size
Summary of the method: (§5)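 Luminescence readout at each listed time point; HEK293, 600 cells/well, RealTime-Glo MT reagent added with cells; compounds pinned (23 nL in DMSO) after 5 h at 37 C; continuous culture at 37 C.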

[13] = A CellTox Green Cytotoxicity Assay to monitor cytotoxicity in HEK293 cells - 24 hour (AID 1224875); note: series mostly up to about 77 µM; nearly all actives have a fitted effect of over 45% in size
Summary of the method: as §3

[14] = A CellTox Green Cytotoxicity Assay to monitor cytotoxicity in HepG2 cells - 16 hour (AID 1224876); note: nearly all actives have a fitted effect of over 45% in size
Summary of the method: (§6)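 HepG2, 600 cells/well premixed w/ CellTox Green; 5 h settle, 37 C/5% CO2; pintool cpd add (DMSO); 37 C, 40 h; fluorescence read at 0, 8, 16, 24, 32, 40 h.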

[15] = qHTS RealTime-Glo MT Cell Viability Assay in HepG2 cells - 32 hour (AID 1224877); note: nearly all actives have a fitted effect of over 55% in size
Summary of the method: as §1

[16] = A CellTox Green Cytotoxicity Assay to monitor cytotoxicity in HepG2 cells - 24 hour (AID 1224878); note: nearly all actives have a fitted effect of over 45% in size
Summary of the method: as §6

[17] = A CellTox Green Cytotoxicity Assay to monitor cytotoxicity in HepG2 cells - 40 hour (AID 1224879); note: nearly all actives have a fitted effect of over 40% in size
Summary of the method: as §6

[18] = qHTS RealTime-Glo MT Cell Viability Assay in HEK293 cells - 0 hour (AID 1224880)
Summary of the method: as §5

[19] = qHTS assay to identify small molecule antagonists of the estrogen related receptor (ERR) signaling pathway from Tox21 library (AID 1224848); note: nearly all actives have a fitted effect of over 50% in size
Summary of the method: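 Luciferase luminescence (ONE-Glo, 30 min room temperature) was the read-out. Cells of the NTP-supplied ERR line, 2,000 per well, were given 6 h at 37 C before compound addition in DMSO and 18 h exposure at 37 C.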
% is set by controls: 0 for no effect and ±100 for the full control effect.

CC1CCC(CO)CC1 (stereo not drawn)
inactive: Potency [1] | Potency [2] | outcome [3] | outcome [4] | outcome [5] | Potency [6] | outcome [7] | Potency [8] | Potency [9] | Potency [10] | outcome [11] | max response [12] 9.47% | outcome [13] | outcome [14] | Potency [15] | outcome [16] | Potency [17] | Potency [18]

N[C@@H](CCC(=O)O)C(=O)O
inactive: Potency [1] | Potency [2] | outcome [3] | outcome [4] | outcome [5] | Potency [6] | outcome [7] | Potency [8] | Potency [9] | Potency [10] | outcome [11] | max response [12] -0.971% | outcome [13] | outcome [14] | Potency [15] | outcome [16] | Potency [17] | Potency [18]

CC(C)(C)C(=O)c1ccccc1
inactive: Potency [1] | Potency [2] | outcome [3] | outcome [4] | outcome [5] | Potency [6] | outcome [7] | Potency [8] | Potency [9] | Potency [10] | outcome [11] | max response [12] 0.84% | outcome [13] | outcome [14] | Potency [15] | outcome [16] | Potency [17] | Potency [18]

Cc1ccc(-c2ncc(Cl)cc2-c2ccc(S(C)(=O)=O)cc2)cn1
inactive: Potency [1] | Potency [2] | outcome [3] | outcome [4] | outcome [5] | Potency [6] | outcome [7] | Potency [8] | Potency [9] | Potency [10] | outcome [11] | max response [12] -19.4% | outcome [13] | outcome [14] | Potency [15] | outcome [16] | Potency [17] | Potency [18]

CCCCCCCCCCCCCCC(=O)O
inactive: Potency [1] | Potency [2] | outcome [3] | outcome [4] | outcome [5] | Potency [6] | outcome [7] | Potency [8] | Potency [9] | Potency [10] | outcome [11] | max response [12] 23.9% | outcome [13] | outcome [14] | Potency [15] | outcome [16] | Potency [17] | Potency [18]

COCCOCC(OC)OC
inactive: Potency [1] | Potency [2] | outcome [3] | outcome [4] | Potency [19] | outcome [7] | Potency [8] | Potency [9] | Potency [10] | outcome [11] | max response [12] -1.01% | outcome [13] | outcome [14] | Potency [15] | outcome [16] | Potency [17] | Potency [18]

OCCc1ccccn1
inactive: Potency [1] | Potency [2] | outcome [3] | outcome [4] | outcome [5] | Potency [6] | outcome [7] | Potency [8] | Potency [9] | Potency [10] | outcome [11] | max response [12] 3.13% | outcome [13] | outcome [14] | Potency [15] | outcome [16] | Potency [17] | Potency [18]

O=C(O)CCSCCC(=O)O
inactive: Potency [1] | Potency [2] | outcome [3] | outcome [4] | outcome [5] | Potency [6] | outcome [7] | Potency [8] | Potency [9] | Potency [10] | outcome [11] | max response [12] 0.716% | outcome [13] | outcome [14] | Potency [15] | outcome [16] | Potency [17] | Potency [18]

CC(N)C12CC3CC(CC(C3)C1)C2 (stereo not drawn)
inactive: Potency [1] | Potency [2] | outcome [3] | outcome [4] | outcome [5] | Potency [6] | outcome [7] | Potency [8] | Potency [9] | Potency [10] | outcome [11] | max response [12] -3.62% | outcome [13] | outcome [14] | Potency [15] | outcome [16] | Potency [17] | Potency [18]

C=CC(=O)OCCCl
inactive: Potency [1] | Potency [2] | outcome [3] | outcome [4] | outcome [5] | Potency [6] | outcome [7] | Potency [8] | Potency [9] | Potency [10] | outcome [11] | max response [12] 21% | outcome [13] | outcome [14] | Potency [15] | outcome [16] | Potency [17] | Potency [18]

NO
inactive: Potency [1] | Potency [2] | outcome [3] | outcome [4] | outcome [5] | Potency [6] | outcome [7] | Potency [8] | Potency [9] | Potency [10] | outcome [11] | max response [12] -12.7% | outcome [13] | outcome [14] | Potency [15] | outcome [16] | Potency [17] | Potency [18]

CCOC(=O)OC(C)OC1=C(C(=O)Nc2ccccn2)N(C)S(=O)(=O)c2ccccc21 (stereo not drawn)
inactive: Potency [1] | Potency [2] | outcome [3] | outcome [4] | Potency [19] | Potency [8] | Potency [9] | Potency [10] | outcome [11] | max response [12] 1.81% | outcome [13] | outcome [14] | Potency [15] | outcome [16] | Potency [17] | Potency [18]

CC(CC=O)CC(C)(C)C (stereo not drawn)
inactive: Potency [1] | Potency [2] | outcome [3] | outcome [4] | outcome [5] | Potency [6] | outcome [7] | Potency [8] | Potency [9] | Potency [10] | outcome [11] | max response [12] -0.119% | outcome [13] | outcome [14] | Potency [15] | outcome [16] | Potency [18]

CC1=CC(=O)[C@H]2C[C@@H]1C2(C)C
inactive: Potency [1] | Potency [2] | outcome [3] | outcome [4] | outcome [5] | Potency [6] | outcome [7] | Potency [8] | Potency [9] | Potency [10] | outcome [11] | max response [12] -1.77% | outcome [13] | outcome [14] | Potency [15] | outcome [16] | Potency [17] | Potency [18]
